# Screens from PubChem.
# An excerpt weighted towards active compounds, which were near 10% of everything screened.
# G9a block: G9a (human) methyltransferase inhibition; Q96KQ7; G9a H3K9 monomethylation, AlphaScreen, 2 h; Potency, µM (titrated, usually from 102 µM), without a hit: at the top dose activity, negative = inhibition, usual class: inhibitors; actives 8.8% (n = 350,000); AID 504332; also: potency is read from the fitted curve at half-maximal effect; nearly all actives have a fitted effect of over 75% in size
# Target sequence (Q96KQ7 913-1193 limits assumed): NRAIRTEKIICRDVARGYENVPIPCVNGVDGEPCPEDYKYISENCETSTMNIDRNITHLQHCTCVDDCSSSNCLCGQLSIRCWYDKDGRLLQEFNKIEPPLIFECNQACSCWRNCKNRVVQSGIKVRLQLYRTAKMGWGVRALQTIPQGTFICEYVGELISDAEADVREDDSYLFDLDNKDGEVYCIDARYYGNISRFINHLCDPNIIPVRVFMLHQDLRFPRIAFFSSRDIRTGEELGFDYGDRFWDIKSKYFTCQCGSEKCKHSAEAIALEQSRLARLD
#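 Quantitative HTS format: methyltransferase activity on a biotin-tagged H3K9 peptide is measured by AlphaScreen, using a rabbit anti-monomethyl-H3K9 antibody with streptavidin donor and anti-IgG acceptor beads. Final levels are 20 nM enzyme, 500 nM peptide, 20 uM SAM; 2 h RT.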
# VDR inh: inhibitors of human vitamin D receptor; P11473; VDR-SRC2-3 peptide fluorescence polarization, 2 h; Potency, µM, without a hit: max response, negative = inhibition, usual class: inhibitors; actives 0.93% (n = 400,000); AID 504847; also: potency is read from the fitted curve at half-maximal effect
# Target sequence (P11473 whole entry, looked up): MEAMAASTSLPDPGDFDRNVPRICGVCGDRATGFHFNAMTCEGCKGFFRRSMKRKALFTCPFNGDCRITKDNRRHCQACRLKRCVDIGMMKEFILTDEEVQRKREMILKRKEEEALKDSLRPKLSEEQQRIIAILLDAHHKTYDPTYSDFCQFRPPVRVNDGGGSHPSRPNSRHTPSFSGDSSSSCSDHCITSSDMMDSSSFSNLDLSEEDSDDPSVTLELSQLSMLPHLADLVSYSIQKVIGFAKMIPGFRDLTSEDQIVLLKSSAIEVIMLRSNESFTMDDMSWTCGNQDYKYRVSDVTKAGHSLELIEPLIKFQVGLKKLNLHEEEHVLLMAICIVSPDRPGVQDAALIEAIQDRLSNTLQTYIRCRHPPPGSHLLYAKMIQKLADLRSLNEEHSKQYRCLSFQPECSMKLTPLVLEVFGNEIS
#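 FP read-out; VDR + SRC2-3 coactivator peptide; 23 nl compound by pintool; 2 h RT incubation; reagents held at 4 deg C, protected from light.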
# PLK1 PBD inh: blocks phosphopeptide binding to human PLK1 polo-box domain | actives 2.8% (n = 360,000) | Plk1 PBD binding of FITC phosphopeptide, fluorescence polarization | P53350 | Potency, µM, without a hit: max response, negative = inhibition, most hits filed as inhibitors | AID 720504; also: potency is read from the fitted curve at half-maximal effect; series mostly up to about 57 µM; nearly all actives have a fitted effect of over 65% in size
# Sfp PPTase inh: blocks B. subtilis Sfp PPTase activity; Potency, µM, inactives show largest response in the series, negative = inhibition, most hits filed as inhibitors; Biochemical Sfp PPTase activity, qHTS; actives 3.5% (n = 310,000); Q9F4F7;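 also: the enzyme is Sfp with the accession as filed and its product quenches rhodamine fluorescence; potency is read from the fitted curve at half-maximal effect; 0% = enzyme reaction without inhibitor and -100% = no enzyme wells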
#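 Step 1, compound plus 15 nM Sfp-PPTase, 15 min, room temperature. Step 2, add rhodamine-CoA (5 uM) and BHQ-2-YbbR (12.5 uM). Step 3, read 525/598 nm fluorescence at 0 and 30 min.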
# Mm-Cpn inhibitor: inhibitors of Methanococcus maripaludis chaperonin TRiC (MmCpn); purified Mm-Cpn ATPase, ADP Transcreener TR-FRET; Potency, µM (titrated, usually from 76.9 µM), inactives show at the top dose activity, negative = inhibition, hits mostly inhibitors; actives 0.031% (n = 330,000); also: potency is read from the fitted curve at half-maximal effect; nearly all actives have a fitted effect of over 80% in size
#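 ATPase turnover read by TR-FRET ADP competition (Eu cryptate antibody/ADP-d2, 665/590 nm): 10uM ATP final, 25nM Mm-CPN final, 30 min 37degC after 10-min compound preincubation, pH 7.4 Tris/KCl/MgCl2/DTT buffer.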
# CCT modulator: cytosolic chaperonin activity modulation; actives 0.3% (n = 360,000); AID 651819; activity change, % (concentration not given with the values), hits read low; purified chaperonin ATPase assay, HTRF ADP detection, 30 min; in the data active = activity change below about -30%
#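 ATPase activity: ADP formed was measured by HTRF Transcreener (665/615 nm ratio) after 30 min at 37 deg C with 10 uM ATP. Compounds screened at one 76 uM concentration against 40 or 20 nM TRiC in Tris pH 7.4/KCl/MgCl2/DTT buffer.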
# * marks the source's active call; other numbers are inactive results; u = inconclusive; x = no result shown; [ ] = dose if it differs, or a comment. Unless noted, calls follow the shape of the dose curve; as a rule, active = well fitted curve in the direction sought with a large enough effect; inconclusive = small, poorly fitted or top-dose-only effect, or another doubt; inactive = no such curve, though single readings can be large; an effect the other way counts as inactive or inconclusive. Unless noted, % is scaled to controls: 0 for no effect and ±100 for the full control effect.
SMILES,G9a block,VDR inh,PLK1 PBD inh,Sfp PPTase inh,Mm-Cpn inhibitor,CCT modulator
CN(C)CCNC(=O)Cc1ccc(NC(=O)N2CCCCc3ccccc32)cc1,-4%[59 µM],8%,x,x,x,x
Cc1ccc(NC(=O)c2sc(=S)n(-c3cc(C)ccc3F)c2N)cc1,8.9µM*,89µM*,12µM*,50µM*,1%,-1
Cc1cc(C)c(S(=O)(=O)N(CC(=O)O)CC(=O)O)c(C)c1,22µM*,-3%,-2%,-20%,-1%,-1
O=C(Nc1cc(Cl)cc(Cl)c1)C(NCCO)c1ccccc1 (stereo unspecified),-7%[0.0925 µM],3%,-3%,35µM*,0%,0
CCC(=O)NC(=S)Nc1ccc(NC(=O)COc2ccc(Cl)cc2Cl)cc1,-17%,-1%,-19%,12%,-6%,2
O=C(CNC(=O)c1cccc(Cl)c1)N/N=C/c1cccnc1,-24%,-27%,-7%,25%,1%,0
CCOC(=O)c1nnc(-c2ccccc2)nc1NCc1ccc(Cl)cc1,24%[59 µM],4%,-2%,50µM*,-1%,-2
COc1ccc(C2CC(=O)N3CN(Cc4ccco4)CSC3=C2C#N)cc1 (stereo unspecified),0.89µM*,28µM*,27µM*,1.4µM*,-1%,0
Cc1[nH]c(=O)[nH]c(=O)c1NC(=O)c1sc2nc3c(C)cccc3cc2c1N,10µM*,-1%,-16%,-27%,-24%,1
Cc1ccc2[nH]c3c(c2c1)CN(C(=O)CN1CCCc2ccccc21)CC3,3.2µM*,10%,-13%,-3%,3%,1
Cc1ccc(C(=O)OCC(=O)Nc2sccc2C(N)=O)cc1NC(=O)c1ccco1,0.89µM*,-10%,-6%,-6%,-5%,-1
COC(=O)c1c(Oc2ccc(Br)cc2)nnc(-c2ccccc2)c1-c1ccccc1,1%[59 µM],15%,x,x,x,x
CCN(CC)c1ccc(/C=N/NC(=O)OC(C)(C)C)cc1,50µM*,5%,5%,-16%,-1%,-2
CCOC(=O)c1nnc2c(-c3ccc(F)cc3)c(C)nn2c1N,13%[59 µM],0%,x,x,x,x
COc1ccc(C(C#N)N2N=C(C)CC2c2ccccc2)cc1 (stereo unspecified),45µM*,12%,-10%,12%,1%,0
Nc1ncnc2nc(SCC(=O)N3CCN(c4ccccc4)CC3)[nH]c12,-14%[12.7 µM],-4%,-9%,-2%,0%,-1
COc1cc(CNc2ccc(N3CCCC3)cc2)ccc1OCc1ccccc1,u,35µM*,-18%,u,-2%,-2
COc1cccc([C@@H]2Oc3ccc(Br)cc3C(=O)[C@H]2OC(=O)Nc2ccc(C)c(Br)c2)c1,x,-12%,x,6%,x,x
Brc1ccc(N/N=C(/N=Nc2nn[nH]n2)c2ccccc2)cc1,11µM*,u,u,-96%,2%,-2
CC(=O)Nc1ccc(S(=O)(=O)NNC(=S)NCC2CCCO2)cc1 (stereo unspecified),32µM*,-2%,-4%,56µM*,-2%,-1
CCOC(=O)CCCc1c[nH]c2ccccc12,84%[59 µM],11%,0%,18%,0%,1
N#Cc1c2n(c(=S)n(-c3ccc(OC(F)F)cc3)c1=O)CCCCC2,-17%[59 µM],-2%,-8%,3%,-2%,-1
CC(C)(C)c1ccc(S(=O)(=O)c2cn(CC(=O)Nc3ccccc3)c3ccccc3c2=O)cc1,-4%[59 µM],u,x,x,x,x
CCC(C)c1ccccc1OCCOCCN1CCCC1 (stereo unspecified),13µM*,-4%,-3%,-9%,2%,-1
COc1ccc(C2CC(=O)C(CS(=O)(=O)c3ccccc3)C(=O)C2)cc1 (stereo unspecified),45%,u,u,-12%,0%,1
SMILES,G9a block,VDR inh,PLK1 PBD inh,Sfp PPTase inh,Mm-Cpn inhibitor,CCT modulator
COc1ccccc1CN1CCCC(C(=O)N2CCCCC2)C1 (stereo unspecified),18µM*,15%,6%,-8%,1%,-2
CCCC(c1nnnn1CC(=O)OCC)N(Cc1cc2ccc(C)cc2[nH]c1=O)C1CCCC1 (stereo unspecified),3%,25%,-9%,4%,2%,0
Cn1cnnc1SCC(=O)NNC(=O)c1ccc(Cl)cc1,17%,u,-10%,7%,2%,-4
Cc1ccc(S(=O)(=O)NC(=O)c2ccc(-c3ccc(-c4ccccc4)cc3)o2)c(C)c1,40µM*,x,x,-14%,0%,x
NC(=O)c1ccc(-c2ccc(Br)cc2)o1,50µM*,2%,-7%,-11%,u,-2
Cc1ccc(-c2csc(NC(=O)CCCc3cccs3)n2)cc1,-16%,-14%,17µM*,18%,-3%,-2
CCC(CC)NC(=O)/C=C/c1ccccc1Cl,-7%[59 µM],50µM*,30µM*,6%,2%,-1
CC1CC(C)(C)CC2(C1)NC(=S)N(c1ccccc1)N2 (stereo unspecified),28µM*,u,-4%,u,-1%,-1
CCc1nnc(NC(=O)c2ccc(S(=O)(=O)N3CCOCC3)cc2)s1,u,7%,-1%,14%,-1%,-1
CCCCn1c(=O)[nH]c(=O)c2c1nc(CN1C(=O)c3ccccc3S1(=O)=O)n2CCC,7%,20%,-5%,8%,u,-1
COc1ccccc1CNc1ncccn1,x,-4%,-16%,79µM*,-11%,-2
Cc1ccc2c(=O)cc(CSc3ccccc3)[nH]c2c1C,20%[59 µM],0%,x,x,x,x
Cc1ccccc1NC(=O)C1CCC(CNS(=O)(=O)c2ccc3c(c2)C(C)(C)C(=O)N3C)CC1 (stereo unspecified),-1%[59 µM],5%,x,x,x,x
Cc1c(O)c(CN2CCCC2)cc2c3c(c(=O)oc12)CCC3,-28%,4%,-10%,-14%,-13%,-2
COc1cc(C2NC(=O)NC(O)(C(F)(F)F)C2C(=O)c2ccc(Cl)cc2)ccc1O (stereo unspecified),79µM*,-20%,-12%,18%,1%,0
C/C(=N\NC(=O)CSc1nc2ccccc2o1)c1cccc(O)c1,-5%,-8%,-9%,-11%,-24%,2
C/C(=N\Nc1nc(N2CCCCCC2)nc(N2CCCCCC2)n1)c1ccccc1,5%,-19%,-13%,-5%,-1%,0
Cc1ccc(S(=O)(=O)Nc2c(O)c3ccccc3oc2=O)cc1C,50µM*,-7%,-14%,10%,0%,-3
Cc1ccc(CNC(=O)C(=O)NCC(c2cccnc2)N2CCN(c3ccc(F)cc3)CC2)cc1 (stereo unspecified),-1%[59 µM],4%,x,x,x,x
COC(=O)/C=C1\C(=O)N(c2nc3ccc(OC)cc3s2)C(=S)N1c1ccc(F)cc1,-7%[59 µM],x,x,13%,-1%,x
COc1ccc(Cl)cc1NC(=O)CSc1nnc(C2CC2)n1N,79µM*,-16%,-13%,x,3%,0
Cc1ccc(-n2nnnc2CNC(=O)c2cc(C(F)(F)F)cc(C(F)(F)F)c2)cc1C,3%[59 µM],13%,x,x,x,x
